Screening data (PubChem)
The list is not random: actives were taken first. Their share in the collection is about 28%.
DAT uptake mod = human DAT dopamine uptake with cocaine, either direction | B-score at 10 µM | LLC-PK1 hDAT cells, [14C]-dopamine uptake with cocaine IC80; actives deviate in either direction | 110,000 tested, 1.3% active | Q01959;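 active = Z score or B-score, a plate-position-corrected score, falls beyond the plate's 99.7% confidence bounds, in either direction; inactive = both scores lie inside the 99.7% bounds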;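 note: scored against the spread of the other compound wells on the same plate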
CYP2C19 activ = activators of human cytochrome P450 2C19 | recombinant CYP2C19, luciferin-H EGE luminescence; stronger effect = higher value; 0 = fully inhibited enzyme, 1 = untreated enzyme | activation factor at 5 µM | 96,000 tested, under 10 active | AID 1025;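 active = activation factor of at least 2 at 5 µM in the primary screen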;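 note: 0 = wells with 2.5 mM tranylcypromine and 1 = vehicle-only wells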
CYP2C19 inh = inhibitors of human CYP2C19; AID 778; inhibition, % at 5 µM; P33261; 96,000 tested, 21% active; CYP2C19 Supersomes, luciferin-H EGE luminescence, 30 min;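 active = CYP2C19 inhibition above a set limit at 5 µM in the primary screen, cut at about 50% in these data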;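 note: plate controls were negative control wells for no effect and 2.5 mM tranylcypromine positive control for full effect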
D1 mod = allosteric modulators of human D1 dopamine receptor; P21728; HEK293 D1, CRE-luciferase, dopamine EC30 potentiation; actives deviate in either direction; B-score at 10 µM; 58,000 tested, 5.9% active;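 active = luminescence count or its row- and column-corrected plate score outside the 99.7% band of the plate's sample wells, on either side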
CYP2C9 act = increases human cytochrome P450 2C9 activity. P11712. recombinant CYP2C9, luciferin-H conversion, luminescence; stronger effect = higher value; factor 1 = untreated enzyme, 0 = blocked. activation factor at 5 µM. 96,000 tested, 1.4% active. AID 1024;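 active = activation factor of 2 or more for CYP2C9 at a 5 µM dose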;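 note: 0 = sulfaphenazole-blocked wells and 1 = vehicle-only wells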
Target sequence (P11712 whole entry, looked up): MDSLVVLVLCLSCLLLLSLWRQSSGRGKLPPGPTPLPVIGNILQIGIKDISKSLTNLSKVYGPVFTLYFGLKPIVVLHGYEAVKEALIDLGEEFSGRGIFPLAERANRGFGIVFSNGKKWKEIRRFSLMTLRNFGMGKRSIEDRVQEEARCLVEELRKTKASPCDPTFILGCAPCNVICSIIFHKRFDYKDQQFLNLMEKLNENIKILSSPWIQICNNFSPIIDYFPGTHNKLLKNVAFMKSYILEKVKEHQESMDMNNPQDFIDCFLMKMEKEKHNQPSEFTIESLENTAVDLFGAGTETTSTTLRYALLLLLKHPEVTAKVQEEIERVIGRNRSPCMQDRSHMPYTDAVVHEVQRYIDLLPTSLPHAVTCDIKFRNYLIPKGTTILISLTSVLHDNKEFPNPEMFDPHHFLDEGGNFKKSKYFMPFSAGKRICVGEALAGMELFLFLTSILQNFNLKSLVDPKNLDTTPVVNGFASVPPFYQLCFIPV
CYP2C9 inhib = blocks human cytochrome P450 2C9. inhibition, % at 5 µM. P11712. 96,000 tested, 20% active. CYP2C9 Supersomes, luciferin-H conversion, luminescence;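 active = blocking of liver enzyme CYP2C9 beyond about 50% at 5 µM, limit read from the data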
* = called active by the depositor; x = no result given.

SMILES	DAT uptake mod	CYP2C19 activ	CYP2C19 inh	D1 mod	CYP2C9 act	CYP2C9 inhib
CCN(CC)C(=O)c1sc(NC(=O)Cc2ccc(OC)cc2)c(C#N)c1C	1.8	0.2	78*	x	0.2	78*
COc1ccc(NC(=O)Cc2nn(C)c(=O)c3ccccc23)c2ncccc12	x	1	4	0.24	0.9	11
COc1ccc(Cl)cc1NC(=O)CN1CCC(n2nnc3cc(C)ccc32)CC1	-0.24	0.1	94*	0.47	1.3	-29
Cc1nn(C(=O)c2ccccc2)c2c1C(=O)CC(C)(C)C2	-0.45	0.2	80*	x	0.3	69*
CC1(CC(=O)O)C(=O)N=C2C=CC=CN21 (stereo not drawn)	0.75	x	x	0.038	x	x
Cc1ccc(C)n1-n1c(C)nc2sc(-c3ccccc3)cc2c1=O	2.4	0.9	12	-0.78	0.9	12
CCOC(=O)c1ccc(N2C(=O)c3n[nH]c(C)c3C2c2ccco2)cc1 (stereo not drawn)	2	0.2	81*	0.08	0.2	77*
CCn1c(C)[n+](CC(O)COCC2CC=CCC2)c2ccccc21 (stereo not drawn)	2	1.1	-13	x	1	-4
CNC(=O)c1c(C)nc(SCC(=O)NCc2ccc(OC)cc2)c(C#N)c1-c1ccco1	x	1	2	-2.9*	0.8	24
O=C(CCn1c(=O)sc2ccccc21)NCc1ccco1	-0.25	x	x	x	x	x
CC(C)c1ccc(C2CC(=O)N3CN(Cc4ccco4)CSC3=C2C#N)cc1 (stereo not drawn)	-0.27	0.7	28	-2.3	0.3	73*
CCOc1ccc(N(CC(=O)NCC2CCCO2)S(=O)(=O)c2ccc(SC)cc2)cc1 (stereo not drawn)	0.73	0.3	68*	x	0.6	44
Cc1cccc(N2CCN(C(=O)COc3cc(=O)n(C)c4ccccc34)CC2C)c1 (stereo not drawn)	x	x	x	0.23	x	x
CCc1nc2c(sc3nc(N4CCOCC4)c4c(c32)CC(C)(C)OC4)c(=O)o1	x	1	-1	x	0.4	61*
COc1cccc(CNC(=O)C2(C)Oc3ccccc3NC2=O)c1 (stereo not drawn)	0.018	0.3	72*	x	0.1	92*
CCOc1ccccc1N(CC(=O)Nc1ccccc1C(=O)NCc1ccco1)S(C)(=O)=O	-0.02	0.1	86*	0.0097	0.1	86*
CCn1c(NC(=O)c2ccc(F)cc2)c2ccccc2nc1=O	-0.66	0.3	72*	x	0.8	20
Cc1ccc(N2C(=O)c3ccccc3C2Nc2ccccc2F)nc1 (stereo not drawn)	-0.91	0.6	41	0.73	0.8	25
Cc1ccc(NC(=O)N(CCCN2CCOCC2)Cc2cccs2)cc1C	-0.82	0.4	63*	x	0.5	53*
COc1ccc(NC(=O)CN2CCC3(O)CCCCC3C2c2ccccc2OC)cc1 (stereo not drawn)	0.014	0.3	74*	1.8	0.1	91*
CC(C)NC(=O)CC(c1ccccc1)c1cc(Br)ccc1O (stereo not drawn)	-2.3	0	95*	x	0.1	90*
Cc1ccc(S(=O)(=O)N2CCN(S(=O)(=O)c3ccc(C)cc3)C2)cc1	-1	0.7	30	x	0.3	68*
O=C(NCCCn1ccnc1)c1ccco1	0.2	0.9	15	0.0055	0.9	6
CCOC(=O)N1CCC(N2Cc3cccc(C(=O)NCC4CCN(CC(C)C)C4)c3C2=O)CC1 (stereo not drawn)	-1.4	0.1	86*	-0.53	0	96*
CCOC(=O)Cn1c(N2CCOCC2)nc2c1c(=O)[nH]c(=O)n2C	-0.23	1	4	-1.4	1.1	-7
N#Cc1c(SCc2cccc(Cl)c2)sc(C(=O)c2ccccc2)c1N	-0.12	0.2	81*	x	0.1	89*
CCn1cc(C(=O)Nc2cccc(C(=O)OC)c2)c(=O)c2ccc(C)nc21	1.6	1	0	0.17	1.2	-19
C=CCn1c(Sc2ccccc2)nc2c1c(=O)[nH]c(=O)n2C	-0.8	x	x	x	x	x
CCCCn1c(N)c(N(CC(C)C)C(=O)CN(C)Cc2cccc(OC)c2)c(=O)[nH]c1=O	0.89	0.4	56*	x	0.9	14
